FAK blocker: blocks human focal adhesion kinase activity. Q05397. biochemical FAK kinase activity assay. inhibition, %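 (tested at 7 µM)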. hit rate 0.84% among 97,000. AID 727; in the data active means inhibition above about 19%
ERa coact pot: enhances coactivator binding to human estrogen receptor alpha; P03372; TR-FRET ERalpha-LBD/SRC-Cy5 coactivator binding, 2 h; 100 = basal binding, no effect; coactivator binding (% of control), % at 25.6 µM; hit rate 1.3% among 86,000; AID 639; in the data active means activity above about 200%;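 further: binding measured in presence of low estradiol as agonist stimulus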
Target sequence (P03372 whole entry, looked up, the tested form may be a part): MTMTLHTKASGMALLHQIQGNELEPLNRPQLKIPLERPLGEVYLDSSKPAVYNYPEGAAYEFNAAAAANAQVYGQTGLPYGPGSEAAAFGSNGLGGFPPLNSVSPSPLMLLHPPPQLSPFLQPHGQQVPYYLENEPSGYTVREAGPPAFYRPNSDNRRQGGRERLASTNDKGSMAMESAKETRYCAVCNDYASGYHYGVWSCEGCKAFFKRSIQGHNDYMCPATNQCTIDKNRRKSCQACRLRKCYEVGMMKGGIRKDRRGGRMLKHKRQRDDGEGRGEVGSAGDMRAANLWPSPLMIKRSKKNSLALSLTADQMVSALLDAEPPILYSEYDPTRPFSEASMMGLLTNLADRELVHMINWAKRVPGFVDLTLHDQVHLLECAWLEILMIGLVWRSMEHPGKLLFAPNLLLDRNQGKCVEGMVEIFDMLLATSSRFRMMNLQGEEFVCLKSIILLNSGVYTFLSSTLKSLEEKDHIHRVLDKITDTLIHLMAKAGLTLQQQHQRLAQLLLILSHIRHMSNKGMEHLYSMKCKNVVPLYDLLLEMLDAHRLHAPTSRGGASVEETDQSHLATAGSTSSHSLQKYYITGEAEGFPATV
ERa SRC1 inh: blocks coactivator binding to human estrogen receptor alpha. P03372. TR-FRET ER-alpha LBD / SRC-1 peptide, estradiol-bound. inhibition, % at 25.6 µM. hit rate 1.7% among 86,000. AID 629; in the data active means inhibition above about 50%
ERb coact inh: blocks coactivator binding to human estrogen receptor beta; Q92731; TR-FRET ER-beta LBD / SRC1-Cy5 peptide binding; receptor agonist-loaded with 1 µM estradiol; inhibition, % at 25.6 µM; hit rate 1.3% among 86,000; AID 633;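 active means compounds whose percent inhibition of the receptor-coactivator binding signal exceeds about 50% in the single-dose screen, limit read from the data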
Smad3 FoxH1 inh: Smad3 (human) transcription factor binding inhibition. P84022. TR-FRET Smad3/Dy647-FoxH1 peptide binding, europium anti-His. inhibition, % at 25 µM. hit rate 0.29% among 88,000. AID 630;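 active means compounds that reduce the energy-transfer binding signal between the protein and its labelled peptide by more than half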
Hits are given with their value; 0 = inactive; - = no result given; [ ] = dose if it differs, or a comment. Most compounds without a hit are left out; they make up all but 3.3% or so of the library.

SMILES	FAK blocker	ERa coact pot	ERa SRC1 inh	ERb coact inh	Smad3 FoxH1 inh
O=C(Nc1nc2ccccc2n1CCN1CCCC1)c1ccc(Cl)cc1	-	0	0	0	0
CSc1ccc(C2C(C#N)=C(N)Oc3c2ccc(=O)c2c(C)oc(C)c32)cc1 (stereo not given)	0	0	78.2	58.0	0
O=C(Cc1cnn(-c2ccccc2)c1)c1ccc(O)c(O)c1O	0	0	78[fluorescence artefact?]	85[fluorescence artefact?]	0
O=S(=O)(N1CCCCC1)N1CCN(CC(O)COc2ccc3cc(Br)ccc3c2)CC1 (stereo not given)	0	253.3	0	0	0
CCCSc1nc(SCC(=O)NCc2ccccc2)c2c3c(sc2n1)COC(C)(CC)C3 (stereo not given)	0	298[fluorescence artefact?]	0	0	0
CC(C)CN(CC#N)CC(C)C	-	-	-	-	0
CC1(C)S[C@H]2[C@H](NC(=O)C3(N)CCCCC3)C(=O)N2[C@@H]1C(=O)O	-	-	-	-	0
O=C1c2ccccc2C(=O)N1CCn1nc(Cl)nc1Cl	-	0	0	58.5[fluorescence artefact?]	0
Nc1c(C(=O)c2cccs2)oc2ccccc12	0	259[fluorescence artefact?]	0	0	0
CN1C(=O)CSc2ccc(NC(=O)N3CCC(N4CCCCC4)CC3)cc21	0	0	57.8	51.3	0
O=C(O)C[C@H](Cc1ccc2c(c1)OCO2)C(=O)O	-	-	-	-	0
O=C(Cn1c(=O)oc2cc(S(=O)(=O)N3CCCC3)ccc21)Nc1ccc(C(F)(F)F)cc1	0	0	69[fluorescence artefact?]	0	0
CN[C@@H](c1ccncc1)[C@@H](NC)c1ccncc1	-	-	-	-	0
COCCCn1cnc2c(c1=O)c1nc3ccccc3nc1n2-c1ccccc1	0	0	0	0	0
CCOc1ccc(C2C=C(c3ccccc3)Nc3ncnn32)cc1 (stereo not given)	0	0	0	0	0
O=C(CSc1nnc(-c2ccco2)n1-c1ccccc1)N1CCN(C(=O)c2ccco2)CC1	0	521[fluorescence artefact?]	0	0	0
Cn1c(-c2ccc(N)cc2)nc2ccccc21	0	650.1[fluorescence artefact?]	0	0	0
CN1CCC[C@H]1c1cccnc1.O=C(O)c1ccccc1O.O=C([OH2+])c1ccccc1O.O=C([OH2+])c1ccccc1O.O=C([OH2+])c1ccccc1O.[Mn]	-	-	-	-	0
CCCCNN	-	-	-	-	0
CN(C)c1ccc(/C=C/C(O)=C2/C(=O)N(C)C3(C)CC2c2ccccc2O3)cc1 (stereo not given)	0	0	74[fluorescence artefact?]	60[fluorescence artefact?]	0
CCN1C(=O)c2cccc3c(NC(=O)c4ccc5c(c4)OCCO5)ccc1c23	-	254.6	0	0	0
O=C(NC1CCSC1=O)c1cccc(C(=O)NC2CCSC2=O)c1 (stereo not given)	0	208	0	0	0
CC(=O)Cc1ccccc1OCC(=O)O	0	0	0	0	0
N#Cc1cn(-c2ccccc2)nc1-c1cc2ccccc2oc1=O	0	212[fluorescence artefact?]	0	0	0
COc1cc(NC(=O)c2ccc(Br)o2)c(C(=O)O)cc1OC	0	0	0	0	0
SMILES	FAK blocker	ERa coact pot	ERa SRC1 inh	ERb coact inh	Smad3 FoxH1 inh
O=C(Cn1c(=O)oc2cc(S(=O)(=O)N3CCCC3)ccc21)NC1CCCc2ccccc21 (stereo not given)	-	0	89[fluorescence artefact?]	67[fluorescence artefact?]	0
N#Cc1ccsc1NC(=O)COc1ccc(-c2nnco2)cc1	-	0	80.3[fluorescence artefact?]	0	0
CSc1nc2ccc3nc(NC(=O)c4ccc(C)cc4)sc3c2s1	0	-	-	-	-
O=C(Nc1ccc2c(c1)OCO2)c1cccc2c1C(=O)N(Cc1cccnc1)C2	-	0	77[fluorescence artefact?]	61	0
CCSc1nnc(NC(=O)C(Cc2ccccc2)n2cccc2)s1 (stereo not given)	0	248.5[fluorescence artefact?]	0	0	0
OCCSCc1cc(Cl)cc(Cl)c1O	-	-	-	-	0
COc1cc(-c2c(C#N)c(N)nc3c2c(C)nn3-c2ccc(C)c(C)c2)cc(OC)c1OC	-	459[fluorescence artefact?]	0	54[fluorescence artefact?]	0
Cc1sc(-c2ccncc2)nc1OC(=O)c1cc(Cl)cc(Cl)c1	0	224.1	0	0	0
CC(C)c1nnc(NC(=O)C2CCCCC2)s1	0	0	0	0	0
NC(=O)N/N=C1\CC[C@H](O)C[C@@H]1CC(=O)O	-	-	-	-	0
CCOC(=O)/C=C1\SCC(=O)N1CC(=O)c1ccc[nH]1	0	0	86.7[fluorescence artefact?]	64.4[fluorescence artefact?]	0
COn1c(SCc2ccc(C)cc2C)nc2ccccc2c1=O	0	0	0	0	0
COCCCn1c2nc3ccccc3nc2c2c(=O)n(Cc3ccccc3Cl)cnc21	-	257	0	0	0
COCCCn1c(=N)c(C(N)=S)cc2c(=O)n3cccc(C)c3nc21	-	0	69[fluorescence artefact?]	0	0
CCCc1cc(=O)oc2cc(OCC(=O)Nc3ccc4c(c3)OCCO4)ccc12	0	216[fluorescence artefact?]	0	0	0
c1ccc2c(c1)c1ccccc1n2Cn1c2ccccc2c2ccccc21	-	-	-	-	0
Cc1ccc(C(=O)NC2CCSC2=O)cc1 (stereo not given)	0	0	0	0	54[fluorescence artefact?]
COCC(=O)Nc1nc(-c2ccccc2)ns1	0	-	-	-	-
O=C(c1cc2sccc2n1Cc1ccccc1)N1CCCc2ccccc21	0	0	0	0	0
[O-]/N=C1/C(=[OH+])Nc2ccccc21.[O-]Nc1c([O+]=[Cu])[nH]c2ccccc12	-	-	-	-	0
CC1CCN(c2nc(-c3ccccc3O)nc3ccccc23)CC1	0	471[fluorescence artefact?]	0	0	0
c1ccc(-c2noc(-c3ccc4ccccc4c3)n2)nc1	-	0	0	0	0
COc1ccc(CNC(=O)C2CC(=O)N(c3ccc(OCC(=O)N4C(C)CCCC4C)cc3)C2)cc1 (stereo not given)	0	0	0	0	0
CCc1c(O)c2c(c(O)c1C(C)=O)C(=O)c1c(cc(O)c(C(=O)O)c1C(=O)O)C2=O	-	-	-	-	0
CSc1nc2nc3c(c(=O)n2[nH]1)CCCC3	0	0	0	0	0
SMILES	FAK blocker	ERa coact pot	ERa SRC1 inh	ERb coact inh	Smad3 FoxH1 inh
Cn1c(=O)c2c(nc(N3CCN(Cc4ccccc4)CC3)n2CCSc2ncccn2)n(C)c1=O	-	0	0	0	0
CCN(CC)S(=O)(=O)c1cccc(C(=O)Nc2nc3cc4c(cc3s2)OCCO4)c1	-	0	0	0	0
COc1ccc(-c2nnc3sc(COc4ccc(C)cc4)nn23)cc1	0	0	0	0	0
C=CCn1c(SCC(=O)Nc2sccc2C(N)=O)nc2ccccc2c1=O	0	0	0	0	0
O=C(O)c1ccc(C(=O)Nc2cccc3ccccc23)c(C(=O)O)c1	-	-	-	-	0
CCCN1Cc2cccc(C(=O)Nc3ccc4c(c3)OCO4)c2C1=O	-	0	0	0	0
CC(C)Oc1nc(-c2ccccc2O)nc2ccccc12	0	222[fluorescence artefact?]	0	0	0

Screening results: PubChem, several laboratories
